Apoferritin bind – binds horse apoferritin like a general anesthetic | apoferritin/1-aminoanthracene competitive binding, fluorescence | AID 485281 | 350,000 tested, 0.074% active | Potency, µM (series often up to 77.5 µM), without a hit: at the highest dose activity change, negative = displacement, hits mostly inhibitors | P02791; note: potency is the fitted concentration of half-maximal effect; % is set by controls: 0 for no effect and ±100 for the full control effect; nearly all actives have a fitted effect of over 20% in size
Target sequence (P02791 2-175 limits assumed): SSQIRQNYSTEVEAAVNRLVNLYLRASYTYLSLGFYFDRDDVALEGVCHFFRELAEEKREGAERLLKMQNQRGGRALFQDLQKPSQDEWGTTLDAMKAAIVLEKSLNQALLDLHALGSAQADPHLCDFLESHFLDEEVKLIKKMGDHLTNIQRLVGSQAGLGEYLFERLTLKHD
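Horse-spleen apoferritin (10 uM) in 50% saturated 1-aminoanthracene in PBS was incubated 10 min at room temperature with compound. Fluorescence (ex 380, em 535 nm) was normalized to free and bound 1-AMA, with concentration-response fitted by a four-parameter Hill equation.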
Integrin act MD – activators of alpha7 integrin expression for muscular dystrophy. alpha7betagal myoblasts, beta-gal FDG fluorescence, 48 h. Potency, µM (series often up to 38.3 µM), inactives show at the highest dose activation, actives largely listed as activators. 350,000 tested, 0.064% active;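 note: potency is the fitted concentration of half-maximal effect; 100% = response of the positive control SU9516; nearly all actives have a fitted effect of over 60% in size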
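alpha7betagal+/- myoblasts (passage 13, 250/well) treated 48 h at 37C with compounds at 1:260 dilution of DMSO stock. Lysed, then beta-galactosidase activity read as FDG fluorescence (ex 480/em 540) after 30 min, with pre-read for autofluorescence.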
ClpP mod – qHTS Assay for Activators of ClpP; purified B. subtilis ClpP, FRET peptide cleavage, 20 min; 340,000 tested, 1.9% active; ATP-dependent Clp protease proteolytic subunit (Bacillus subtilis (strain 168)), P80244; Potency, µM (top dose mostly 57.5 µM), inactives show top-dose activity change, negative = active; active = well fitted falling curve with a large enough effect; inconclusive = small, poorly fitted or top-dose-only effect; inactive = no such curve, though single readings can be large or run the other way; note: potency is the fitted concentration of half-maximal effect; the source files actives as falling curves though it sought activators and does not explain the sign; nearly all actives have a fitted effect of over 65% in size
Target sequence (P80244 whole entry, looked up): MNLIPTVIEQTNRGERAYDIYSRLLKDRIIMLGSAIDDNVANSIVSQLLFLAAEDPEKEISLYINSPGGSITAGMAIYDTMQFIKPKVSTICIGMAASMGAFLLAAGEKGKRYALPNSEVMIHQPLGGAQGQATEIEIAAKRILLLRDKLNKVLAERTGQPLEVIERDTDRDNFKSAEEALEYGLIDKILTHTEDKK
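Buffer: 100 mM Tris/HCl pH8, 100 mM KCl, 0.05% low protease BSA, 2.5% glycerol, 0.01% Tween-20. ClpP 10 microg/mL final; 20 min RT; delta FRET normalized to ADEP and DMSO controls.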
N370S GC – N370S glucocerebrosidase modulation, Gaucher chaperone candidate; 330,000 tested, 0.092% active; AID 2101; P04062; Potency, µM (top dose mostly 59.4 µM), without a hit: top-dose activity change, negative = inhibition, most hits filed as inhibitors; N370S GC spleen homogenate, 4MU-glucoside fluorescence;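 note: potency is the fitted concentration of half-maximal effect; 0% = full enzyme activity and -100% = no enzyme basal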
Glioma ERSR ind – inducers of ER stress response in human glioma cells. U87-MG GRP78 promoter luciferase reporter, 16 h. Potency, µM, for inactives: at the top dose activation, most hits filed as activators. 420,000 tested, 0.02% active. AID 602332; note: potency is the fitted concentration of half-maximal effect; series mostly up to about 76 µM; % of control where 0% means no effect; nearly all actives have a fitted effect of over 35% in size
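Stably transfected U87-MG glioma cells carrying a GRP78-based luciferase sensor; 16 h compound incubation. Luminescence end-point read 10 min after Bright-Glo addition at room temperature.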
CBFb-RUNX1 inh – CBF-beta/RUNX1 interaction disruption; AlphaScreen CBFb-His/RUNX1-biotin binding, biochemical; Potency, µM (highest dose often 59.8 µM), for inactives: at the top dose activity, negative = inhibition, usual class: inhibitors; AID 1477; Q01196+Q13951; 230,000 tested, under 10 active; note: % of control where 0% means no effect
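Read-out: AlphaScreen. Format: His-CBF-beta with biotinylated RUNX1 (30 nM each) preincubated 20 min, compound 15 min, Ni-chelate plus streptavidin beads 90 min; room temperature throughout.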
* marks the source's active call; other numbers are inactive results; ? = inconclusive; nt = not tested or not shown; ! = a repeat was not active. The sample as a whole holds a higher share of hits than the screen did. Unless noted, calls come from the whole dose curve; as a rule, active = well fitted curve in the direction sought with a large enough effect; inconclusive = small, poorly fitted or top-dose-only effect, or another doubt; inactive = no such curve, though single readings can be large; an effect the other way counts as inactive or inconclusive.

SMILES	Apoferritin bind	Integrin act MD	ClpP mod	N370S GC	Glioma ERSR ind	CBFb-RUNX1 inh
Cc1nc2ccc([N+](=O)[O-])cc2c(=O)n1Cc1ccc(Cl)cc1	-14.3%	-23.4%	1.4%	-0.1%	-1.4%	nt
Cc1ccccc1C(=O)Nc1nnc(SC(C)C)s1	-16.1%	10µM*	-2.5%	1.3%	-0.7%	-10.0%
CN1CCN(S(=O)(=O)c2ccccc2)C(c2ccccc2)C1 (stereo not drawn)	nt	0.0%	1.5%	nt	-2.1%	nt
O=C(COc1ccc([N+](=O)[O-])cc1)N(Cc1ccccc1)Cc1ccccc1	-16.3%	14.8%	31.6µM*	4.7%	-5.3%	-0.9%
Cc1c(Cl)cccc1NC(CC(=O)c1ccccc1)C(=O)O (stereo not drawn)	-1.9%	-27.5%	25.1µM*	-0.4%	1.0%	2.5%
CS(=O)(=O)c1cccc(C(=O)Nc2nnc(C3=COCCO3)o2)c1	nt	25.2%	10µM*	1.2%	-5.7%	nt
COc1ccc2cc(CN(C(=O)c3cc(C)nn3C)C3CC3)c(-c3ccc(Cl)cc3)nc2c1	nt	nt	nt	nt	0.0%	nt
COc1ccc(Cn2ccc3nc(C)c(C(=O)Nc4ccc(OC(F)(F)F)cc4)cc3c2=O)cc1	?	nt	25.1µM*	nt	-5.0%	nt
N#Cc1c(N)nc2c3c(sc(=N)c2c1N)NC(=O)CC3c1ccccc1 (stereo not drawn)	-13.4%	-14.3%	-16.6%	-2.4%	10.9%	-13.9%
Cc1ncc(-c2ccc(F)cc2)c(C2CCCN(Cc3cccc(O)c3)C2)n1 (stereo not drawn)	nt	nt	nt	nt	-9.3%	nt
CCOC(=O)C1CCN(c2nc3c(S(=O)(=O)c4ccc(Br)cc4)nnn3c3ccsc23)CC1	-0.9%	nt	14.1µM*	nt	-3.9%	nt
CCCCn1c(N)c(N(CCOC)C(=O)c2ccc(Cl)c(S(=O)(=O)N3CCCCC3)c2)c(=O)[nH]c1=O	nt	-8.9%	31.6µM*	-3.2%	-0.6%	nt
Cc1cccc(C)c1NC(=S)Nc1ccccc1C(=O)NCc1ccco1	-0.6%	-30.0%	25.1µM*	3.5%	-1.9%	-12.6%
O=C(NCCc1ccccn1)C1CC12CCN(C(=O)c1c(F)cccc1Cl)CC2 (stereo not drawn)	nt	nt	nt	nt	-3.0%	nt
Fc1ccc(Sc2cc(Cl)c(-c3ccccc3)nn2)cc1	-21.9%	-10.3%	28.2µM*	?	-0.6%	5.2%
NNC(=O)Cn1c(-c2ccccc2)cc2ccccc21	-16.3%	14.5%	-0.4%	-0.3%	-6.6%	nt
C[C@@H]1CN(Cc2ccc3c(c2)CN(Cc2nc(-c4ccccc4)cs2)CCO3)C[C@H](C)O1	nt	nt	nt	nt	7.9%	nt
COc1ccccc1/C=C/c1nc(C#N)c(NC2CCCCC2)o1	56.3%	nt	2.82µM*	nt	-0.3%	nt
COc1cccc(-c2nc(-c3ccc(-c4ccccc4)nc3OC)no2)c1	-8.0%	nt	25.1µM*	nt	2.7%	nt
COc1cc(CNCc2cc3cc(C)ccc3nc2-c2ccc(F)cc2)cc(OC)c1OC	nt	nt	nt	nt	2.5%	nt
Cc1ccc(-c2ccc(=O)n(CC(=O)NCCc3ccc(Cl)cc3)n2)cc1	?	nt	-15.5%	nt	-2.1%	nt
Cc1cccn2c(=O)c(/C=C(\C#N)C(=O)NC3CCS(=O)(=O)C3)c(N3CCC(C)CC3)nc12 (stereo not drawn)	-1.8%	-7.6%	?	?	-1.2%	6.8%
FC(F)(F)c1ccccc1-c1nccc(NCc2ccccc2)n1	?	nt	nt	11.2µM*	-1.0%	nt
Cc1ccc2oc(-c3ccco3)nc2c1	-17.7%	20.2%	11.2µM*!	-14.9%	5.4%	3.1%
Cc1nnc(NCc2ccco2)c2ccccc12	-13.4%	5.2%	25.1µM*	-1.7%	-4.3%	3.6%
SMILES	Apoferritin bind	Integrin act MD	ClpP mod	N370S GC	Glioma ERSR ind	CBFb-RUNX1 inh
Cc1ccc(NS(=O)(=O)c2cc([N+](=O)[O-])ccc2NNC(=S)Nc2cc(C)ccc2C)c(C)c1	-20.6%	-59.8%	-1.6%	?	-5.0%	-16.6%
Cc1ccc(CN(C(=O)N2CCN(C)CC2)S(=O)(=O)c2ccc(C)cc2)cc1	nt	19.3%	-2.2%	-4.1%	-4.2%	nt
COC(=O)c1ccc(Sc2ccc(Cl)cc2)c(N)c1	?	25.8%	25.1µM*	14.7%	1.5%	23.2%
COc1ccc(N2CCN(C(c3ccccc3OC)c3nnnn3C3CCCC3)CC2)cc1 (stereo not drawn)	0.9%	-36.5%	-3.8%	10.3%	-4.9%	-24.9%
N#Cc1ccc(-c2ccc(F)cc2)nc1Oc1ccc(Cl)c(Cl)c1	-5.2%	20.6%	39.8µM*	-18.8%	-1.3%	1.3%
Cc1cccc(CSc2ncnc3c2cnn3Cc2ccccc2)c1	-23.9%	-8.0%	-3.2%	5.2%	1.2%	11.1%
OCCC1CN(CCCc2ccccc2)CCN1Cc1ccc(F)cc1 (stereo not drawn)	-8.0%	-23.8%	31.6µM*	-25.0%	0.0%	nt
N#Cc1nc(-c2ccc(COc3ccc(Cl)cc3)o2)oc1N1CCC(C(N)=O)CC1	-7.9%	nt	31.6µM*	nt	-2.5%	nt
COc1cc(OC)c2c(=O)cc(-c3ccccc3)oc2c1	-12.8%	-21.3%	-22.0%	-13.4%	2.2%	10.1%
CC(C)(C)c1cc(C(=O)NNc2cc(C(F)(F)F)ccc2Cl)n(Cc2ccccc2)n1	-15.0%	-53.2%	3.16µM*	9.8%	1.6%	5.7%
COCCn1c(-c2ccc(NC(C)=O)cc2)nc2c1c(=O)[nH]c(=O)n2CC(C)C	58.9%	-10.5%	nt	6.1%	-3.6%	nt
CCOC(=O)c1oc2cc(C)cc(C)c2c1C	-1.9%	?	-9.4%	3.6%	0.4%	11.4%
CC(C)(C)NC(=O)[C@H]1CC[C@H]2[C@@H]3CC=C4C=C(C(=O)O)CC[C@@]4(C)[C@H]3CC[C@]12C	nt	nt	nt	nt	-1.5%	nt
Cc1cccc(S(=O)(=O)c2c(N)n(/N=C/c3ccco3)c3nc4ccccc4nc23)c1	-12.5%	-17.3%	3.55µM*	-5.8%	-4.5%	?
CCC(COC)NC(=O)c1cnn(-c2ncc3c(n2)-c2ccccc2CCC3)c1C (stereo not drawn)	nt	nt	nt	nt	-0.5%	nt
COc1cc2nc(N3CCN(C)CC3)nc(NC3CCN(C)CC3)c2cc1OC	nt	nt	4.0%	nt	nt	nt
OC(c1cccnc1)c1ccc2c(c1)CN(Cc1cn(-c3ccccc3)nc1-c1ccccc1)CCO2 (stereo not drawn)	nt	nt	nt	nt	-2.7%	nt

Bioassay records from PubChem.
